In assay [1] the test system is Plasmodium falciparum Sir2 (PF13_0152, Sir2A). Description: Plasmodium falciparum Sir2A binding compounds – biochemical, small-molecule microarray, 635 nm fluorescence, primary screen (AID 1098).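 Note: score merges spot fluorescence intensity with its signal-to-noise ratio.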 The note with it: fluorescence 635 nm, higher = more signal.
The nature of assay [2]: probe aDKK1 binding to arrayed compounds – biochemical, biotinylated probe, 635/667 nm fluorescence, primary screen (AID 1099).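 Note: score merges 667nm spot fluorescence with signal to noise across triplicate slides; reference of the scale not given here.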 The note with it: small-molecule microarray, higher = more signal.
The nature of assay [3]: probe aCHRDL2 binding to arrayed compounds – biochemical, biotinylated probe, 635/667 nm fluorescence, primary screen (AID 1100). The note with it: small-molecule microarray, higher = more signal.
Assay [4] in a line: change in splice reporter luminescence, either direction, cell-based, HEK293, spliceosome inhibition project, primary screen (AID 1101).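 Note: HEK293 cells carrying a splicing-competent luciferase reporter gene; test concentration not given here.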 As to conditions: HEK293 splicing luciferase reporter, 24 h, higher = more signal, called active from +8 up or from −8 down. For orientation: Reporter assays use an easily measured gene product as a stand-in for the process of interest.
Assay [5] has as its target Fibroblast growth factor 10 (Homo sapiens) (UniProt O15520). Description: compounds binding fibroblast growth factor 10 – biochemical, small-molecule microarray, 635 nm fluorescence, primary screen (AID 1102). As to conditions: FGF10 binding, fluorescence 635 nm, higher = more signal.
Assay [6] deals with glycogen synthase kinase-3 (GSK3A per assay name; protocol says GSK3B). Description: compounds binding glycogen synthase kinase-3 – biochemical, small-molecule microarray, 635 nm fluorescence, GSK3A, primary screen (AID 1103). Note: the record names both GSK3A and GSK3B. As to conditions: fluorescence 635 nm, higher = more signal.
In assay [7] the target is Epidermal growth factor receptor (Homo sapiens) (UniProt P00533). Description: compounds binding epidermal growth factor receptor – biochemical, small-molecule microarray, 635 nm fluorescence, primary screen (AID 1104).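 Note: score merges 667 nm emission intensity with spot signal to noise over triplicate slides.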 As to conditions: EGFR binding, higher = more signal.
Sequence of Epidermal growth factor receptor (Homo sapiens) (P00533 whole entry, looked up): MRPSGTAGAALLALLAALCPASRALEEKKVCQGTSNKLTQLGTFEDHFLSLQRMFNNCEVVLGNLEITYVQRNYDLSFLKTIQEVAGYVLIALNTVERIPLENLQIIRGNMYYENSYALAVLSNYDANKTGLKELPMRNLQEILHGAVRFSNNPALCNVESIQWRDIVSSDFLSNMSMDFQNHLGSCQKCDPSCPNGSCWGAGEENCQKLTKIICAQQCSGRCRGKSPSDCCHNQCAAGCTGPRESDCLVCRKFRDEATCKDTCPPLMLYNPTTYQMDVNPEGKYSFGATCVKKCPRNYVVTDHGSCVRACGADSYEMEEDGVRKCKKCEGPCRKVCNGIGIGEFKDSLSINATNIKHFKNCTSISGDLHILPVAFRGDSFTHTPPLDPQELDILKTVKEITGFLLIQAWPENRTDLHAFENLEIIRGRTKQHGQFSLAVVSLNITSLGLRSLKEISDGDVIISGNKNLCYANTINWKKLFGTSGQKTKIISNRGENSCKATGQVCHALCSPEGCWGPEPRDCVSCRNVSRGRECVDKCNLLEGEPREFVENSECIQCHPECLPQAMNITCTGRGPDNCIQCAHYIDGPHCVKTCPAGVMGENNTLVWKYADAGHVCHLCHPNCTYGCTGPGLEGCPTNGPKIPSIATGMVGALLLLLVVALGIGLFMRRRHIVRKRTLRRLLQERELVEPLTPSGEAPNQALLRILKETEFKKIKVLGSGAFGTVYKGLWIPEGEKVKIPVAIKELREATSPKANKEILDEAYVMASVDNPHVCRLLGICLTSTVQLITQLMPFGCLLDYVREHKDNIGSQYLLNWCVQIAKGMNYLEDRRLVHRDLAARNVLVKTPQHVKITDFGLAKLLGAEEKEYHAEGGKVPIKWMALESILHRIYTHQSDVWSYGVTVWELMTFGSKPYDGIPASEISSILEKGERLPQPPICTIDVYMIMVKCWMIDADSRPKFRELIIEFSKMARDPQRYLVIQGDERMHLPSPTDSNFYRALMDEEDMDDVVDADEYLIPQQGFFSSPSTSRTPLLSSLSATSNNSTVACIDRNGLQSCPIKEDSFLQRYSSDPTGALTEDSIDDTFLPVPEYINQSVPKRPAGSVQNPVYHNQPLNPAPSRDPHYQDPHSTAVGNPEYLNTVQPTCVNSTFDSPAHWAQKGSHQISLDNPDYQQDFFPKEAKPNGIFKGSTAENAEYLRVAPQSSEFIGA
Assay [8] concerns the target Follistatin-related protein 3 (Homo sapiens) (UniProt O95633). Description: compounds binding follistatin-related protein 3 – biochemical, small-molecule microarray, 635 nm fluorescence, primary screen (AID 1105).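 Note: score merges emission near 667 nm and signal to noise per printed spot across three slides.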 As to conditions: FSTL3 binding, higher = more signal.
The target in assay [9] is Dickkopf-related protein 1 (Homo sapiens) (UniProt O94907). Description: small molecules binding DKK1 protein – biochemical, small-molecule microarray, 635 nm fluorescence scan, primary screen (AID 1106).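 Note: score merges emission near 667 nm with signal to noise over three replicate slides.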 As to conditions: higher = more signal.
Sequence of Dickkopf-related protein 1 (Homo sapiens) (O94907 whole entry, looked up): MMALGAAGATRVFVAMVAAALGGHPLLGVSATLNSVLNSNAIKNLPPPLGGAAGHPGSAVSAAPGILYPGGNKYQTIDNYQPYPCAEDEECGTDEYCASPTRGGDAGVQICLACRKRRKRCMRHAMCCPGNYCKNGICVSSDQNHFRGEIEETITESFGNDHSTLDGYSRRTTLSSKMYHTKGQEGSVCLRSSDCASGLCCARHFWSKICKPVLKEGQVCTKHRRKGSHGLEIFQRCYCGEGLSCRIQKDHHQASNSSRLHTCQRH
For assay [10], the system named is Inhibin beta A chain (activin A). The experiment in a line: small molecules binding activin A – biochemical, small-molecule microarray, 635 nm fluorescence scan, primary screen (AID 1107).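 Note: mouse activin A protein probed at 4.33 µg/mL on printed slides; score merges bound-protein fluorescence near 667 nm with spot signal-to-noise.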 The note with it: INHBA, higher = more signal.

Activity calls are given as the source filed them.

Sequence of Fibroblast growth factor 10 (Homo sapiens) (O15520 whole entry, looked up): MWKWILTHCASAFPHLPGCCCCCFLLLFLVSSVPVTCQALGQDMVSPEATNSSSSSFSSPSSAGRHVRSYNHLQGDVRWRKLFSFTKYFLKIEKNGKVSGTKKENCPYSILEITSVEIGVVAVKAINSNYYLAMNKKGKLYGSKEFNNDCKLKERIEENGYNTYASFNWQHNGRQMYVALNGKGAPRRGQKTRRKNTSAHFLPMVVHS
Sequence of Follistatin-related protein 3 (Homo sapiens) (O95633 whole entry, looked up): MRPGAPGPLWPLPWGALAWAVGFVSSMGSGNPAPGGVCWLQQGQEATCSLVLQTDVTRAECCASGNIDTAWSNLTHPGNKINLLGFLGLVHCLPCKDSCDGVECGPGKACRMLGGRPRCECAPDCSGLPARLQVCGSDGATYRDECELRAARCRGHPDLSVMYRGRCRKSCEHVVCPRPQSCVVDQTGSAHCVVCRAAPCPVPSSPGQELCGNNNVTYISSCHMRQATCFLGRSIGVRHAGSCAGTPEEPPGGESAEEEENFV

In the case of `CC(C)CON=C1[C@H]2CCn3c(=O)n(Cc4cc5c(cc4Cl)OCO5)c(=O)n3[C@H]2[C@H](O)[C@@H]2O[C@H]12`, the composite z-score in assay [1] is 0.241; in [2], -0.304; in [3] it was -0.641; in assay [5], 0.533; in assay [6] it was 0.589; in assay [7], 0.483. Further, the composite z-score was 0.554 in assay [8], 0.484 in [9] and 0.233 in assay [10]. Moreover, the z-score in assay [4] was -0.756 (inactive).
As for `CO[C@H]1COC(=O)CC=C[C@@H](C)[C@H](NS(=O)(=O)c2ccc(C)cc2)COC(=O)CCC[C@@H]1C`, the composite z-score was 0.684 in assay [1]; -0.233 in assay [2]; -0.689 in [3]; 0.366 in assay [5]; 0.22 in [6]; 0.484 in assay [7]. The composite z-score in assay [8] stood at 1.04; in [9] it was 1.53; in assay [10] it was 0.9. In addition, the z-score in assay [4] was -0.679 (inactive).
`COC(=O)[C@H]1O[C@@H](c2c(OC)c(OC)c(C)c(OC)c2OC)[C@H](C)[C@@H](O)[C@H]1C`: the composite z-score in [1] was determined as 0.209; in [2], 0.138; in [3], 0.112; in assay [5] it was 0.798; in assay [6], 0.824; in assay [7] it was 0.0132. Also, the composite z-score in [8] was 0.89; in assay [9] it was 0.743; in [10], -0.311. In assay [4], the z-score is -0.187 (inactive).
In the case of `CCOC(=O)[C@H](CC(C)C)NC(=O)CCC1CC(OC(=O)NCc2ccc3c(c2)OCO3)CC2(CCCC(COC(=O)NCc3cccc(C(F)(F)F)c3)O2)O1` (stereo not given in full), the composite z-score in assay [1] is 0.15; in assay [2] it was -0.229; in assay [3] it was -0.031; in assay [5] it was 0.418; in assay [6], -0.319; in assay [7] it was 0.242. The composite z-score in [8] was 0.395; in [9], 0.355; in assay [10], 0.348. The z-score in assay [4] is -0.235 (inactive).
On to `O=c1n(Cc2cc3c(cc2Cl)OCO3)c(=O)n2n1CC[C@@H]1C(=NOC[C@@H](O)COCc3ccco3)[C@H]3O[C@H]3[C@@H](O)[C@@H]12`, for which the composite z-score in assay [1] is 0.461; in assay [2] it was -0.0876; in assay [3], -0.454; in [5] it was 0.246; in [6], 0.532; in [7] it was 0.349. The composite z-score in assay [8] was 0.596; in [9], 0.538; in assay [10], 0.217. Moreover, the z-score in assay [4] was 0.115 (inactive).
Take `C=CC[C@@H]1C=C[C@H](ON=C(C)CCC(=O)OC[C@H]2O[C@H](c3ccccc3)C=C[C@@H]2Oc2ccc(OC)cc2)[C@@H](CO)O1`: the composite z-score was 0.892 in assay [1]; -0.347 in [2]; -0.524 in [3]; -0.196 in assay [5]; -0.855 in assay [6]; -0.382 in [7]. The results for the composite z-score in [8], in [9] and in [10] were -0.532, 0.0305 and 0.837, respectively. Besides, the z-score in assay [4] is -0.393 (inactive).
As to `CCOC(=O)NN=C1C[C@@H](O)[C@@H](O)[C@@H]2[C@@H]3C(=O)N([C@@H](C)c4ccccc4)C(=O)[C@@H]3CC[C@H]12`, the composite z-score in [1] is 0.209; in assay [2], -0.0719; in assay [3] it was -0.183; in assay [5], 0.225; in assay [6], 0.515; in assay [7], 0.308. Further, the composite z-score was 0.345 in assay [8], 0.309 in assay [9] and 0.121 in assay [10]. Also, the z-score in [4] is -0.681 (inactive).
Turning to `COC(=O)[C@H](C)NC(=O)CCC1CC(OC(=O)NCCc2ccc(F)cc2)CC2(CCCC(COC(=O)NCc3cccc(C(F)(F)F)c3)O2)O1` (stereo not given in full), the composite z-score is 0.185 in assay [1]; -0.528 in assay [2]; -0.623 in [3]; 0.951 in assay [5]; 0.359 in assay [6]; 0.873 in assay [7]. The values for the composite z-score in assay [8], in [9] and in [10] were 1.31, 1.41 and 0.0622, respectively. The z-score in [4] was 0.249 (inactive).
On to `CO[C@H]1COC(=O)CC=C[C@@H](C)[C@H](OC)COC(=O)[C@@H]2CCCN2C(=O)CC=C[C@@H]1C`, for which the composite z-score in [1] is 0.686; in [2], -0.382; in assay [3], -1.14; in assay [5], 0.892; in assay [6] it was 0.78; in assay [7] it was 1.13. Besides, the composite z-score in [8] was 1.49; in [9] it was 1.16; in [10], 1.13. In assay [4], the z-score was 0.308 (inactive).
As to `O=C1[C@H]2[C@H]3[C@H](O)[C@H](O)CC(=NOC[C@@H](O)COCc4ccco4)[C@H]3CC[C@H]2C(=O)N1C[C@@H]1CCCO1`, the composite z-score in assay [1] is 0.717; in [2], -0.369; in assay [3], -1.4; in assay [5], 0.725; in [6], 1.2; in [7] it was 0.947. Further, the composite z-score was 0.95 in [8], 1.21 in assay [9] and -0.0262 in assay [10]. In addition, the z-score in assay [4] was 0.273 (inactive).
Turning to `C[C@@H](c1ccccc1)N1C(=O)[C@H]2[C@H]3[C@H](O)[C@H](O)CC(=O)[C@H]3CC[C@H]2C1=O`, the composite z-score in assay [1] was -0.417; in [2], -0.338; in assay [3], -0.489; in [5] it was 0.526; in [6], 0.523; in [7] it was 0.202. The composite z-score in assay [8] was 0.548; in [9], 0.491; in assay [10] it was -0.0854. Moreover, the z-score in assay [4] is 0.282 (inactive).
As for `CCOC(=O)[C@H](CC(C)C)NC(=O)CCC1CC(OC(=O)NCCc2ccc(F)cc2)CC2(CCCC(COC(=O)NCCc3ccccc3OC)O2)O1` (stereo not given in full), the composite z-score in [1] was 0.82; in assay [2], -0.186; in assay [3] it was -0.313; in assay [5], 0.768; in assay [6], 0.773; in assay [7] it was 0.603. Moreover, the composite z-score in assay [8] is 0.744; in [9], 0.526; in assay [10], -0.0274. For the same compound, the z-score in assay [4] was -0.135 (inactive).
For the compound `Cc1ccc(S(=O)(=O)n2c3ccccc3c3nnc(C(=O)c4ccccc4)nc32)cc1`, the composite z-score in assay [1] is -0.0568; in assay [2], -0.153; in assay [3], -0.22; in assay [5] it was 0.328; in [6], 0.0643; in assay [7] it was 0.494. In addition, the composite z-score worked out at 0.511 in [8], 0.563 in assay [9] and 0.546 in assay [10]. The z-score in assay [4] was -1.04 (inactive).

The values above are taken from PubChem BioAssay.
